Screening data: PubChem, Johns Hopkins Ion Channel Center
KCNQ2 enhance: potentiators of rat KCNQ2 potassium channel | 310,000 tested, 0.54% active | CHO-K1 KCNQ2, FluxOR thallium flux fluorescence; hits give high values | B-score at 10 µM | O88943;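 active means fluorescence ratio B-score at least 3 SD of library B-scores, with initial fluorescence B-score within 3 of them, cut at about 5.3 in these data; same plate scores as AID 2156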;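 further: B-score of peak minus minimum over baseline fluorescence ratio after K+ and Tl+ stimulus; positive B-score means potentiation of KCNQ2 with more thallium influx and brighter signal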
KCNQ2 inh: KCNQ2 (rat) channel inhibition; O88943; CHO-K1 KCNQ2, FluxOR thallium flux, 20 min; hits give low values; B-score at 10 µM; 310,000 tested, 1.1% active;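 active means fluorescence ratio B-score at most minus 3 library SDs, with starting brightness B-score within 2 library SDs, cut at about -5.5 in these data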
Kir21 conf inh: confirmation of mouse Kir2.1 potassium channel inhibitors; Kir2.1-expressing cells, FluxOR thallium flux fluorescence; hits give low values; AID 2032; Tl flux remaining, % of negative control (hits give low values), % at 10 µM; 2,300 tested, 41% active; shares compounds with KCNQ2 enhance;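 active means Primary-screen hit whose thallium flux fell at least 3 control SD below untreated wells in both duplicates, with normal baseline fluorescence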;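 further: 0% = blank wells without stimulus and 100% = stimulated no-compound controls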
HEK293 ctr: parental HEK293 activity in Kir2.1 inhibitor counter-screen. 2,300 tested, 19% active. shares compounds with KCNQ2 enhance. parental HEK293 cells, FluxOR thallium flux fluorescence; 0% = unstimulated blank wells. FluxOR signal as % of negative control (100 = no effect), % at 10 µM;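 active means dye signal at least 3 control SD above or below untreated wells in both duplicates, raw fluorescence within 3, either direction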;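 further: percent is based on the flux ratio of peak minus minimum fluorescence over baseline F0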
CHO-K1 Tl ctr: parental CHO-K1 activity in KCNQ2 potentiator counter-screen. shares compounds with KCNQ2 enhance. parental CHO-K1 cells, FluxOR thallium flux fluorescence; zero = vehicle mean+3SD, 100% = vehicle-minus-blank window. activity increase over 3SD of controls, % at 10 µM. 1,200 tested, 43% active. AID 2282;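 active means signal rise of at least 3 SD above the untreated control mean, in both duplicate wells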;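 further: counter screen of KCNQ2 potentiator hits so any rise reflects channel-independent effects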
KCNQ1 sel pot: selectivity of KCNQ2 potentiators: effect on human KCNQ1; shares compounds with KCNQ2 enhance; CHO KCNQ1 stable, FluxOR thallium flux fluorescence; beyond 3SD, as % of vehicle-control signal; activation over 3SD threshold, % at 10 µM; 1,200 tested, 28% active; AID 2283;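 active means fluorescence ratio rise of at least 3 SD of vehicle wells above their mean, in both replicate wells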;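 further: 0% = vehicle mean plus 3 SD and 100% = vehicle minus unstimulated blank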
KCNQ2 pot conf: rat KCNQ2 channel potentiator confirmation; shares compounds with KCNQ2 enhance; CHO-KCNQ2 cells, FluxOR thallium flux fluorescence; potentiation, less the hit threshold, % at 10 µM; 1,200 tested, 68% active; AID 2287;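 active means fluorescence ratio rising 3 SD or more over the vehicle control mean in both replicates, plus primary screen hit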;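 further: peak minus minimum thallium fluorescence divided by baseline after K/Tl stimulus; 0% = vehicle mean plus 3 SD and 100% = vehicle minus unstimulated blank difference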
Kir2-1 sel: mouse Kir2.1 off-target activity of KCNQ2 potentiators; HEK293 Kir2.1, FluxOR thallium flux fluorescence; activity over 3SD threshold, % at 10 µM; 1,200 tested, 2% active; AID 2345; shares compounds with KCNQ2 enhance;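 active means fluorescence ratio rise of at least 3 SD above the vehicle-control mean, seen in both replicates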;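 further: 0% = vehicle mean plus 3 SD and 100% = vehicle minus no-stimulus blank window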
KCNQ2 W236L MoA: rat KCNQ2 W236L mutant potentiation by KCNQ2 potentiators. CHO KCNQ2-W236L, automated patch clamp current. current increase over 3SD of negative controls (%), hits give high values, % at 25 µM. 940 tested, 10% active. shares compounds with KCNQ2 enhance;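 active means current increase at least 3 SD of the untreated controls above them in both duplicate recordings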
Target sequence (O88943 whole entry W236L, looked up): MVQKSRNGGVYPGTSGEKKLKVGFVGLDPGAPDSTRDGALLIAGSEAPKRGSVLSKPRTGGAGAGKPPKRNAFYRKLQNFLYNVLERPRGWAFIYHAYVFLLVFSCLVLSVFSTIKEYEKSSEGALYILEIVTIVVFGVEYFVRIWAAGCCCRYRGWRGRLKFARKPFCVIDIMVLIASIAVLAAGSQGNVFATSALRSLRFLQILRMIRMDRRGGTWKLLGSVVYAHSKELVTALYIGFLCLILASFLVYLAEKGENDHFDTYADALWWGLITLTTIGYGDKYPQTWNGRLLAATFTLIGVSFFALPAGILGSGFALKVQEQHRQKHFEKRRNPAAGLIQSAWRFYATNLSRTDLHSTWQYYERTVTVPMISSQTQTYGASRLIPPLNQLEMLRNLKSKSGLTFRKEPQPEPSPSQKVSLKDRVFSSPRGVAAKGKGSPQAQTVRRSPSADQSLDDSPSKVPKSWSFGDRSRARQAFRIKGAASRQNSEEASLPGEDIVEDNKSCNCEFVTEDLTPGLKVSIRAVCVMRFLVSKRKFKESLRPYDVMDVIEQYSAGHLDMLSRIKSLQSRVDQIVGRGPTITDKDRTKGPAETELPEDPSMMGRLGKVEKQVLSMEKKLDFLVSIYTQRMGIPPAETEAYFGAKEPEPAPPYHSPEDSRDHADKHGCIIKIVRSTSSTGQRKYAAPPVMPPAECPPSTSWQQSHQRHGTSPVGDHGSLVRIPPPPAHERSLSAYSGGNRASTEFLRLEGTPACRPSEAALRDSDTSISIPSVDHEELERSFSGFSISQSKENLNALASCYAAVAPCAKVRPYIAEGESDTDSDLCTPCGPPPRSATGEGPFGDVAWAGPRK
* hit, by the source's call; i = inactive; / = no result given; ! = a repeat was not active. Shown are actives, neighbours in structure and some others; about 1.6% of the full set was active somewhere.

SMILES	KCNQ2 enhance	KCNQ2 inh	Kir21 conf inh	HEK293 ctr	others
O=C(CN1CCOCC1)NCc1cc([N+](=O)[O-])ccc1O	0.04	i	/	/
O=C(Nc1ccc(F)cc1)/C(=C1/CCCCCN1)[N+](=O)[O-]	/	i	/	/
CC(=O)c1ccn(S(=O)(=O)c2ccccc2)c1	/	i	/	/
CCOc1ccc(N(CC(=O)N2CCN(c3ccc(F)cc3)CC2)S(=O)(=O)c2c(C)noc2C)cc1	/	i	/	/
CCCC(C(=O)Nc1cc(S(=O)(=O)N2CCOCC2)ccc1OC)c1ccccc1 (stereo unspecified)	/	i	/	/
O=C(NC(=S)Nc1ccccc1N1CCN(C(=O)c2ccccc2)CC1)c1ccccc1F	/	i	/	/
O=C(NNc1ccc([N+](=O)[O-])cc1)C1CC2CCCC(C1)C2=O (stereo unspecified)	0.7	i	/	/
CC(CC(=O)NCc1ccc(Cl)cc1)c1ccccc1 (stereo unspecified)	5.9*	i	i	i	CHO-K1 Tl ctr=-7;KCNQ1 sel pot=-23;KCNQ2 pot conf=-2;Kir2-1 sel=-48;KCNQ2 W236L MoA=i
CCN(CC)CCCNc1ccc(-c2nnc(-c3ccc(OCC(C)C)cc3)o2)cn1	-7.3	-7.3*	65%*	i
COC(=O)c1cc2nc(-c3ccccc3)cc(C)n2n1	1.6	i	/	/
COC(=O)c1ccc2c(=O)n(CCN3CCOCC3)c(SCC(=O)Nc3ccc(OC)cc3OC)nc2c1	/	i	/	/
CCOc1ccccc1NC(=O)C(NCCc1ccc(OC)cc1)c1ccccc1 (stereo unspecified)	/	i	/	/
COc1ccc(CCNCC(O)COc2ccc(OC)cc2C(C)(C)C)cc1 (stereo unspecified)	/	i	56%*	i
COc1ccc2c(c1)C(C)CC(C)(C)N2C(=O)Nc1ccccc1 (stereo unspecified)	/	i	/	/
Cc1cccc2cc(C(c3nnnn3Cc3ccccc3)N3CCN(C)CC3)c(=O)[nH]c12 (stereo unspecified)	/	i	/	/
Oc1ccc(Br)cc1-c1ccnn1-c1ccccc1	/	i	/	/
O=C(Nc1ncc([N+](=O)[O-])s1)c1cccs1	7.7*!	i	i	i	CHO-K1 Tl ctr=3.5*;KCNQ1 sel pot=-14;KCNQ2 pot conf=-19;Kir2-1 sel=-32
CCOc1cccc(CNCCSc2nnnn2C)c1	/	i	/	/
Cc1cc(C)cc(NS(=O)(=O)c2ccc(-c3cnc(C4CC4)o3)cc2)c1	/	i	/	/
CC[C@@H](C)[C@H](CN[C@H](CNC)C(C)C)NC[C@@H](C)c1ccc(CC(C)C)cc1	/	i	26%*	i
Cc1cc(NC(=O)CSc2ncccc2C(=O)O)no1	/	i	/	/
CC1=NN(C(=O)c2ccccc2C)C(O)(c2ccc(Cl)cc2)C1 (stereo unspecified)	11*	i	i	i	CHO-K1 Tl ctr=22*;KCNQ1 sel pot=-16;KCNQ2 pot conf=-14;Kir2-1 sel=-35
C/C(=N\NC(=O)c1ccc(Cl)c(Cl)c1)c1ccccn1	/	i	/	/
N#C/C(=C\c1cccnc1)C(=O)Nc1ccc(Cl)cc1	/	i	/	/
Cc1c(Cl)cccc1Nc1nc(NCCO)c2ccccc2n1	/	i	35%*	i
SMILES	KCNQ2 enhance	KCNQ2 inh	Kir21 conf inh	HEK293 ctr	others
C[C@@H](NCCc1ccc(O)cc1)[C@@H](O)c1ccc(O)cc1	0.08	i	/	/
CC(NC(=O)c1ccc(Br)cc1)c1ccccc1 (stereo unspecified)	2.6	i	/	/
Cc1cccc(C(=O)NNC2=C(C(=O)C(F)(F)F)CCC2)c1O	6.6*	i	i	i	CHO-K1 Tl ctr=-7;KCNQ1 sel pot=-16;KCNQ2 pot conf=33*;Kir2-1 sel=-44;KCNQ2 W236L MoA=i
CN(C)CC#CCOC(c1ccccc1)c1ccccc1	/	i	50%*	i
CCC(C)NC(=O)c1cc(S(=O)(=O)N2CCCCC2)c[nH]1 (stereo unspecified)	1.8	i	/	/
Cc1ccc(C(=O)OCC(=O)c2ccc(S(=O)(=O)N3CCCCC3)cc2)o1	/	i	/	/
CCN(CC)S(=O)(=O)c1cccc(C(=O)NCCCn2ccnc2)c1	/	i	/	/
O=C(Nc1ccc(Oc2cccc3ccccc23)cc1)c1ccco1	6.4*	i	i	i	CHO-K1 Tl ctr=-7;KCNQ1 sel pot=-18;KCNQ2 pot conf=-10;Kir2-1 sel=-37;KCNQ2 W236L MoA=i
COC(=O)C1=C(C)C(c2ccc(OC)cc2OC)NC(=O)N1 (stereo unspecified)	/	i	/	/
COc1ccc(C[C@H]2CN3C(=NC[C@@H]3C(C)C)N2C[C@H](C)NC(=O)c2ccc(C)c(Br)c2)cc1	/	i	55%*	i
Cc1c(Cl)ccc(S(=O)(=O)NCCCn2ccnc2)c1Cl	/	i	/	/
CCOc1ccc(C(C)=O)cc1COc1cccnc1[N+](=O)[O-]	0.05	i	/	/
COc1ccc(NC(=O)CSCC(=O)Nc2ccccc2N2CCCCC2)cc1	6.7*	i	/	/	CHO-K1 Tl ctr=19*;KCNQ1 sel pot=60*;KCNQ2 pot conf=-22;Kir2-1 sel=-65
CCC(Oc1ccccc1)C(=O)Nc1nnc(S(=O)(=O)N2CCCC2)s1 (stereo unspecified)	/	i	/	/
Cc1ccc(C(C)NC(=O)C23CC4CC(CC(C4)C2)C3)cc1 (stereo unspecified)	6*	i	i	i	CHO-K1 Tl ctr=-4;KCNQ1 sel pot=65*;KCNQ2 pot conf=6.5*;Kir2-1 sel=-22;KCNQ2 W236L MoA=i
CC1=NN(C(N)=S)C(=O)C1N=Nc1cccc(Cl)c1C (stereo unspecified)	40*	i	i	i	CHO-K1 Tl ctr=-6;KCNQ1 sel pot=-16;KCNQ2 pot conf=110*;Kir2-1 sel=-36;KCNQ2 W236L MoA=i
Cc1ccc(S(=O)(=O)Nc2cc(=O)[nH]c(SCC(=O)Nc3cccc(C)c3)n2)cc1	5.3*	i	i	i	CHO-K1 Tl ctr=30*;KCNQ1 sel pot=-5;KCNQ2 pot conf=18*;Kir2-1 sel=-33;KCNQ2 W236L MoA=i
COc1ccc(CNCc2cccc(Oc3ccccc3)c2)cc1	2.1	i	10%*	i
COc1ccc(-n2c(COc3ccc4ccccc4c3)nnc2SCC(=O)NCc2ccco2)cc1	1.1	i	/	/
CCc1nc(SCc2ccc(OCC(C)C)cc2)n[nH]1	/	i	/	/
O=C(/C=C/c1c(F)cccc1Cl)N1CCc2ccccc2C1	/	i	/	/
CC1(C)CC(=O)C2=C(C1)N(CC1CCCO1)C(=O)C2(NC(=O)c1cccnc1)C(F)(F)F (stereo unspecified)	/	i	/	/
Cn1nc(C(F)(F)F)cc1C(=O)NC1CCCCCC1	1.2	i	/	/
CCOC(=O)N1CCN(C(=O)COc2ccc3ccccc3c2Br)CC1	8.7*	i	i	i	CHO-K1 Tl ctr=13*;KCNQ1 sel pot=18*;KCNQ2 pot conf=11*;Kir2-1 sel=-30;KCNQ2 W236L MoA=i
C/C(=N\NC(=O)Cc1ccc(Cl)cc1)c1ccccc1O	4	i	/	/
C=C1SC(Nc2c(C)cccc2C)=NC12CCCCC2	/	i	/	/
O=C(Oc1ccc(-c2nnco2)cc1)c1ccco1	/	i	/	/
